The whole screen tested about 140,000 compounds, of which about 4,300 (3.1%) were called active. Not shown: some 21% with an inconclusive outcome.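 Rule for the calls: active = readout at or below -70, meaning at least 70% loss of cells showing the perinucleolar compartment, a nuclear body marking cancer cells; inconclusive = readout between -30 and a set limit; inactive = the rest.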 Only a selection was taken, and actives are over-represented in it overall.
Assay: High Content Assay for Compounds that inhibit the Assembly of the Perinucleolar Compartment;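 note: plate controls were DMSO wells for no effect and camptothecin positive control wells for full effect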
Conditions: PC3M PTB-GFP, PNC prevalence imaging, 16 h; at 10 µM; hits give low values
Outline: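 Read-out is percentage of cells bearing a perinucleolar compartment, from automated 20x imaging of fixed, Hoechst-stained PC3M PTB-GFP cells. Cells were seeded 4 h, then exposed 16 h to compound (23 nl of library stock) in duplicate plates.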

Q: Which activity change (PNC), negative = inhibition does the source give for CC(C)(C)NCCCOc1ccc(Cl)cc1C(C)(C)C here?
A: Its activity change (PNC), negative = inhibition is -102% (active).

Q: Which activity change (PNC), negative = inhibition does the source give for CCOc1ccccc1C1C(C(=O)OC)=CN(C)C=C1C(=O)OC here?
A: Its activity change (PNC), negative = inhibition is 3.14% (inactive).

Q: For COC(=O)C1=C(C)N(C)C(=S)NC1c1ccccc1 (stereo unspecified), which activity change (PNC), negative = inhibition is on record?
A: Its activity change (PNC), negative = inhibition is -28.4% (inactive).

Q: For CCCCNS(=O)(=O)c1ccc2nc(SCC(=O)Nc3cc(C)cc(C)c3)[nH]c2c1, which activity change (PNC), negative = inhibition is on record?
A: Its activity change (PNC), negative = inhibition is 35.2% (inactive).

Q: Which activity change (PNC), negative = inhibition does the source give for Cc1ccccc1N1CCN(CCCOc2ccc3c(C)cc(=O)oc3c2)CC1 here?
A: The activity change (PNC), negative = inhibition was -23.3% (inactive).

Q: For Cc1ccc(NC(=S)NCc2ccccc2Cl)c(C)c1, which activity change (PNC), negative = inhibition is on record?
A: The activity change (PNC), negative = inhibition was 22.9% (inactive).

Q: For CC1(C)CC(=O)NC=C(c2ccccc2)C1, which activity change (PNC), negative = inhibition is on record?
A: Its activity change (PNC), negative = inhibition is 20.5% (inactive).

Q: For O=C1NC(c2ccccc2)CCC1(Cl)Cl (stereo unspecified), which activity change (PNC), negative = inhibition is on record?
A: The activity change (PNC), negative = inhibition was -7.09% (inactive).

Q: For COc1cc(CCC(=O)OCC(=O)Nc2cccc(S(N)(=O)=O)c2)cc(OC)c1OC, which activity change (PNC), negative = inhibition is on record?
A: Its activity change (PNC), negative = inhibition is 17.9% (inactive).

Q: Which activity change (PNC), negative = inhibition does the source give for Cc1c(Cl)c([N+](=O)[O-])nn1CCCC(=O)NC(C)c1ccccc1 (stereo unspecified) here?
A: Its activity change (PNC), negative = inhibition is -83.2% (active).

Q: For COc1cc(C2C(C(=O)Nc3ccccc3OC)=C(C)Nc3ncnn32)ccc1O (stereo unspecified), which activity change (PNC), negative = inhibition is on record?
A: Its activity change (PNC), negative = inhibition is 17.6% (inactive).

Q: Which activity change (PNC), negative = inhibition does the source give for O=C(c1ccc2c(c1)OCO2)N1CCOCC1 here?
A: The activity change (PNC), negative = inhibition was -100% (active).

Q: For Cc1cc(C)cc(OCC(=O)Nc2nc3ccc([N+](=O)[O-])cc3s2)c1, which activity change (PNC), negative = inhibition is on record?
A: The activity change (PNC), negative = inhibition was 84.2% (inactive).

Q: Which activity change (PNC), negative = inhibition does the source give for COc1ccc(C(=O)Nc2ccc3c(c2)OCO3)cc1OC here?
A: The activity change (PNC), negative = inhibition was 5.14% (inactive).

Q: Which activity change (PNC), negative = inhibition does the source give for O=C(Nn1c(-c2ccc(Cl)cc2)nc2ccccc2c1=O)c1cccnc1Cl here?
A: Its activity change (PNC), negative = inhibition is 8.85% (inactive).

Q: Which activity change (PNC), negative = inhibition does the source give for O=C(NC(CC(=O)N1CCN(c2ccccc2)CC1)c1ccccc1)c1ccccc1Cl (stereo unspecified) here?
A: Its activity change (PNC), negative = inhibition is -9.01% (inactive).

Q: For COc1ccc(CCNC(=O)COC(=O)C2CCCCC2)cc1, which activity change (PNC), negative = inhibition is on record?
A: The activity change (PNC), negative = inhibition was 43.3% (inactive).

Q: For CN1CCC(=NNC(=O)c2ccc(N(Cc3ccc(Cl)cc3)S(C)(=O)=O)cc2)CC1, which activity change (PNC), negative = inhibition is on record?
A: The activity change (PNC), negative = inhibition was -4.47% (inactive).

Q: For O=C(NC1CCCC1)C(NS(=O)(=O)c1ccc(Br)s1)c1ccccc1 (stereo unspecified), which activity change (PNC), negative = inhibition is on record?
A: The activity change (PNC), negative = inhibition was 48.1% (inactive).

Q: Which activity change (PNC), negative = inhibition does the source give for CCOc1cc(/C=N/NC(=O)OC)ccc1OCCSc1ccc(Cl)cc1 here?
A: The activity change (PNC), negative = inhibition was 45.6% (inactive).

Q: For COc1ccc2nc(NC(=O)[C@@H]3CCCN3C(=O)c3cccs3)sc2c1, which activity change (PNC), negative = inhibition is on record?
A: Its activity change (PNC), negative = inhibition is 34.3% (inactive).

Q: With COC(=O)c1ccccc1NC(=O)CSc1ccccn1 as the compound, how does the activity change (PNC), negative = inhibition read?
A: Its activity change (PNC), negative = inhibition is 6.08% (inactive).

Q: With Cc1ccc(NC(=O)CCC(=O)N/N=C/c2ccco2)c(C)c1 as the compound, how does the activity change (PNC), negative = inhibition read?
A: The activity change (PNC), negative = inhibition was -23.4% (inactive).

Q: Which activity change (PNC), negative = inhibition does the source give for CC(C)CC(COCc1ccc(Cl)cc1)N1CCN(C(=O)c2ccc(C(F)(F)F)cc2)CCC1=O (stereo unspecified) here?
A: The activity change (PNC), negative = inhibition was 49.5% (inactive).

Q: With c1ccc(-n2nc3ccccc3n2)cc1 as the compound, how does the activity change (PNC), negative = inhibition read?
A: The activity change (PNC), negative = inhibition was -3.58% (inactive).

Q: Which activity change (PNC), negative = inhibition does the source give for O=C(Cc1ccc(S(=O)(=O)N2CCOCC2)s1)NCCC(c1ccccc1)c1ccccc1 here?
A: Its activity change (PNC), negative = inhibition is 44.4% (inactive).

Q: With N#Cc1ccc(N2Cc3ccccc3/C2=N/C(=O)Nc2ccc(Cl)cc2)cc1 as the compound, how does the activity change (PNC), negative = inhibition read?
A: Its activity change (PNC), negative = inhibition is 16.1% (inactive).

Q: Which activity change (PNC), negative = inhibition does the source give for O=C1NC(=Nc2ccc(Cl)cc2)SC1Cc1cccc(Cl)c1Cl (stereo unspecified) here?
A: Its activity change (PNC), negative = inhibition is 66.6% (inactive).

Q: Which activity change (PNC), negative = inhibition does the source give for Cc1onc(-c2ccccc2Cl)c1C(=O)NCCn1ccc2ccccc21 here?
A: Its activity change (PNC), negative = inhibition is -12.7% (inactive).

Q: Which activity change (PNC), negative = inhibition does the source give for CCn1c(C(C)NC(=O)c2ccc(C)cc2)n[nH]c1=S (stereo unspecified) here?
A: Its activity change (PNC), negative = inhibition is 8.92% (inactive).

Q: With O=C(C(Cl)Cl)N1CCN(c2ccccn2)CC1 as the compound, how does the activity change (PNC), negative = inhibition read?
A: Its activity change (PNC), negative = inhibition is 42.3% (inactive).

Q: With Cc1ccc(N(Cc2cc3ccccc3[nH]c2=O)C(=O)c2cccs2)cc1 as the compound, how does the activity change (PNC), negative = inhibition read?
A: Its activity change (PNC), negative = inhibition is 4.02% (inactive).

Q: With Cc1ccc(OCC(=O)Nc2ccc(-c3nnc(-c4ccco4)o3)cc2)cc1 as the compound, how does the activity change (PNC), negative = inhibition read?
A: The activity change (PNC), negative = inhibition was 63.9% (inactive).

Q: Which activity change (PNC), negative = inhibition does the source give for Cc1cccc(N2C(=O)SC(SC(=Nc3ccccc3)Nc3ccccc3)C2=O)c1 (stereo unspecified) here?
A: Its activity change (PNC), negative = inhibition is 64.7% (inactive).

Q: With Cc1c(NC(=O)Nc2ccccc2Cl)sc(=S)n1C as the compound, how does the activity change (PNC), negative = inhibition read?
A: The activity change (PNC), negative = inhibition was -119% (active).

Q: With COc1ccc(/C(C)=N/Nc2cc(C(F)(F)F)ccc2Cl)c(OC)c1 as the compound, how does the activity change (PNC), negative = inhibition read?
A: Its activity change (PNC), negative = inhibition is -13.2% (inactive).

Q: With CCOc1nc(-c2ccc(OC)cc2)ccc1-c1noc(-c2cc(OC)c(OC)c(OC)c2)n1 as the compound, how does the activity change (PNC), negative = inhibition read?
A: Its activity change (PNC), negative = inhibition is -17.5% (inactive).

Q: With CCCCOc1ccc(CSC(=N)N)cc1[N+](=O)[O-] as the compound, how does the activity change (PNC), negative = inhibition read?
A: The activity change (PNC), negative = inhibition was -6.06% (inactive).

Q: Which activity change (PNC), negative = inhibition does the source give for CCCn1c(C)cc(C(=O)COC(=O)c2c(C)nn(-c3ccccc3)c2C)c1C here?
A: The activity change (PNC), negative = inhibition was -22.8% (inactive).

Q: For COc1ccc(Br)cc1CN(C)CC(=O)Nc1cc(Cl)cc(Cl)c1, which activity change (PNC), negative = inhibition is on record?
A: Its activity change (PNC), negative = inhibition is 5.92% (inactive).

Q: With O=C(Nc1cn(-c2ccccc2)nc1-c1ccccc1)c1ccccc1 as the compound, how does the activity change (PNC), negative = inhibition read?
A: Its activity change (PNC), negative = inhibition is 22.3% (inactive).

Q: For O=C(Oc1cccc(N2C(=O)C3C4c5ccccc5C(c5ccccc54)C3C2=O)c1)c1ccco1 (stereo unspecified), which activity change (PNC), negative = inhibition is on record?
A: The activity change (PNC), negative = inhibition was -97.3% (active).

Q: With CS(=O)(=O)N(CC(=O)N1CCN(Cc2ccc3c(c2)OCO3)CC1)c1ccc2c(c1)OCO2 as the compound, how does the activity change (PNC), negative = inhibition read?
A: Its activity change (PNC), negative = inhibition is -4.43% (inactive).

Q: Which activity change (PNC), negative = inhibition does the source give for Cc1ccccc1C(OCCN(C)C)C1CCCCC1 (stereo unspecified) here?
A: Its activity change (PNC), negative = inhibition is -5.25% (inactive).

Q: With Cn1nnnc1SCC(=O)N1CCN(C(c2ccccc2)c2ccccc2)CC1 as the compound, how does the activity change (PNC), negative = inhibition read?
A: The activity change (PNC), negative = inhibition was -100% (active).

Q: Which activity change (PNC), negative = inhibition does the source give for CCOc1ccc2nc(Nc3nc4ccc(NC(C)=O)cc4s3)sc2c1 here?
A: Its activity change (PNC), negative = inhibition is 10% (inactive).

Q: Which activity change (PNC), negative = inhibition does the source give for NNC(=O)c1ccc(Cl)cc1Cl here?
A: The activity change (PNC), negative = inhibition was 5.71% (inactive).

Q: With O=C(O)CSCC(=O)Nc1cccc(C(F)(F)F)c1 as the compound, how does the activity change (PNC), negative = inhibition read?
A: Its activity change (PNC), negative = inhibition is -17.2% (inactive).

Q: For CNC(=O)/C(C#N)=C/c1c(F)cccc1Cl, which activity change (PNC), negative = inhibition is on record?
A: Its activity change (PNC), negative = inhibition is 52.2% (inactive).

Q: For CC(C)(C)CC(C)(C)NCC(O)COCCOc1ccc(Br)cc1 (stereo unspecified), which activity change (PNC), negative = inhibition is on record?
A: Its activity change (PNC), negative = inhibition is 6.23% (inactive).

Q: Which activity change (PNC), negative = inhibition does the source give for CCOc1ccc2nc(NC(=O)c3cc([N+](=O)[O-])ccc3N3CCOCC3)sc2c1 here?
A: Its activity change (PNC), negative = inhibition is -84.5% (active).

Q: With COc1ccc(NC(=O)Cn2c(=O)n(Cc3ccco3)c(=O)c3ccccc32)cc1 as the compound, how does the activity change (PNC), negative = inhibition read?
A: Its activity change (PNC), negative = inhibition is -2.68% (inactive).

Q: For O=C(CN1CCOCC1)N1CCCc2c1c(=O)oc1ccc(OCc3ccccc3)cc21, which activity change (PNC), negative = inhibition is on record?
A: Its activity change (PNC), negative = inhibition is -90.3% (active).

Q: Which activity change (PNC), negative = inhibition does the source give for C=CCn1c(SCc2csc(C)n2)nc2scc(-c3ccc(C)o3)c2c1=O here?
A: Its activity change (PNC), negative = inhibition is -99.5% (active).

Q: With CCc1nnc(NC(=O)C2CC(=O)N(c3ccc4c(c3)OCCO4)C2)s1 (stereo unspecified) as the compound, how does the activity change (PNC), negative = inhibition read?
A: The activity change (PNC), negative = inhibition was -107% (active).

Q: With CC(=O)NC1C(Oc2ccc(C)cc2)OC2COC(c3ccco3)OC2C1O (stereo unspecified) as the compound, how does the activity change (PNC), negative = inhibition read?
A: Its activity change (PNC), negative = inhibition is -119% (active).

Q: Which activity change (PNC), negative = inhibition does the source give for CCOC(=O)c1[nH]c2ccc(OC)cc2c1NC(=O)N1CCOCC1 here?
A: The activity change (PNC), negative = inhibition was -102% (active).

Q: With COCCCNC(=S)NC(=O)c1ccccc1 as the compound, how does the activity change (PNC), negative = inhibition read?
A: Its activity change (PNC), negative = inhibition is -29.6% (inactive).

Q: For COc1ccc(-c2csc(NC(=O)COC(=O)c3ccc(Br)o3)n2)cc1, which activity change (PNC), negative = inhibition is on record?
A: The activity change (PNC), negative = inhibition was -8.03% (inactive).

Q: For COc1cc(/C=N/O)ccc1OCc1ccc([N+](=O)[O-])cc1, which activity change (PNC), negative = inhibition is on record?
A: Its activity change (PNC), negative = inhibition is 15.8% (inactive).

Q: With COc1cc(OC)cc(C(=O)NCCSCc2ccco2)c1 as the compound, how does the activity change (PNC), negative = inhibition read?
A: Its activity change (PNC), negative = inhibition is -94.6% (active).
